# aSyn UTR act = Activators working through SNCA 5'UTR binding (MLPCN). activity score, % (tested at 7.5 µM), hits read low. alpha-synuclein 5'UTR reporter, activators screen. hit rate 7.1% among 300,000; in the data active means activity score below about -60%
# * hit, by the source's call. Only a sample is shown.
SMILES,aSyn UTR act
O=C(CSc1nc(-c2ccccc2)cs1)NCCN1C(=O)CSC1=O,-71*
Cc1oc2cc(O)ccc2c(=O)c1-c1cnn(-c2ccccc2)c1,-77*
C/C=C/c1ccc(OCC(=O)Nc2ccncc2)c(OC)c1,-72*
O=[N+]([O-])c1ccc(N2CCN(c3ccccc3F)CC2)nc1,-66*
Cc1cccc(-n2c(N)c(C(=O)NCCN3CCOCC3)c3nc4ccccc4nc32)c1,-83*
CCc1ccc(-c2cc3c(=O)n(CC(=O)NCc4ccccc4F)ncn3n2)cc1,-70*
O=C(Nc1ccc(-c2nc3ccc(NC(=O)c4cccs4)cc3[nH]2)cc1)c1cccs1,122
CCN(CC)c1ccc(/C=N/n2nnnc2N)c(O)c1,-89*
CC(NC(=O)CCl)c1ccccc1Br (stereo unspecified),-99*
c1ccc(CCn2nnc3ccccc32)cc1,-138*
Cc1cc(C)c2nc(NCCCNC(=S)NCCCN(C)C)c(C#N)cc2c1,96
COc1ccc(C2C(O)C(c3c[nH]c4ccccc34)=NN2C(=O)CCl)cc1 (stereo unspecified),108
O=C(CC1CCCCC1)NCc1ccc(Cl)cc1,-69*
CC1(C)CC(=O)c2cnc(N3CCc4ccccc43)nc2C1,-118*
O=C(NC1CCCCC1)c1cc2nc3c(c(C(F)(F)F)n2n1)CCCC3,-136*
CC(C)(C)c1ccc(/C=C/C(=O)c2ccc(NC3=NCCCS3)cc2)cc1,-107*
O=C(/C=C/c1ccco1)Nc1ccc(Oc2ccc(Cl)cc2)cc1,-203*
O=C(Nc1nc2ccc([N+](=O)[O-])cc2s1)c1ccco1,-74*
Cc1cc(C(=O)Nc2ccc3c(c2)OCCO3)co1,-113*
O=C(Nc1ccc2ccccc2c1)c1cc(F)c(F)cc1Cl,-140*
C=CCn1cccc(C(=O)Nc2ccc(OC)cc2)c1=O,-97*
COc1cc(SC)ccc1C(=O)Nc1cccc(C)n1,-88*
O=c1c2ccccc2oc2ccc(Oc3ccccc3)cc12,-123*
N#C/C(C(=O)N1CCCCC1)=C1\Nc2ccccc2S1,-104*
CC(=O)Nc1nc(COc2ccc3ccccc3c2)cs1,-148*
SMILES,aSyn UTR act
O=C(NNC(=S)Nc1ccccc1Cl)c1ccccc1Br,-94*
Cc1occc1C(=O)NNC(=O)c1ccccc1F,-82*
C=CCNc1nnc(Sc2ncccc2[N+](=O)[O-])s1,-115*
Cc1cccc(C(=O)Nc2nnc(SCC(=O)NCc3ccco3)s2)c1,-101*
Cc1ccc(NC(=O)c2ccc(CSc3nnnn3C)cc2)cc1,-165*
CCC1CCc2c(sc(NC(=O)c3ccco3)c2C(N)=O)C1 (stereo unspecified),-246*
CCOc1ccc(N(CC(=O)NCc2ccccc2C)S(C)(=O)=O)cc1,-91*
O=c1oc2ccccc2cc1-c1ccc(O)cc1,-101*
O=C(COc1ccc(Cl)cc1Cl)c1ccc[nH]1,-94*
O=C(CN1CCCC1)Nc1ccc(NC(=O)Nc2ccccc2Cl)cc1,-126*
CCOC(=O)c1ccc(NC(=O)C2C3CCCCC32)cc1 (stereo unspecified),-184*
CCOc1ccc(N2Nc3n[nH]c(N)c3N2)cc1,-65*
O=C(Nc1ccccc1)Nc1cccc(C(F)(F)F)c1,-73*
O=C(NC(=S)Nc1ccc2c(c1)OCO2)c1ccc(Cl)cc1,-143*
O=C(COc1ccccc1Cl)N1CCc2ccccc21,-135*
Cc1ccccc1NC(=O)Nc1ccc2c(c1)OCO2,-129*
COc1ccc(Cc2nc(C(=O)Nc3ccccc3)cs2)cc1,-73*
CCOC(=O)c1ccc(NCc2ccc(N(C)C)cc2)cc1,-87*
COc1cccc(NC(=O)C2CCN(S(=O)(=O)c3ccc4c(c3)NC(=O)C(C)S4)CC2)c1 (stereo unspecified),-68*
COc1ccc(OC)c(NC(=O)NC2(C(F)(F)F)Oc3ccccc3O2)c1,-73*
COc1ccccc1NC(=O)c1sc(Cl)nc1C,-69*
Cc1ccc(-c2nnc(NC(=O)c3ccco3)s2)cc1,-84*
CC(C)(C)c1ccc(C(=O)N2CCCCCC2=O)cc1,91
COc1ccc(N/C=C\C(=O)c2ccc(C)cc2)cc1OC,-84*
CN(C)c1nc(-c2ccccn2)nnc1-c1ccccc1,79
SMILES,aSyn UTR act
C#CCSc1nnc(-c2ccc(C)cc2)o1,-164*
COc1ccc(-c2nc3ccccc3s2)cc1O,85
CCn1c(SCC(=O)Nc2ccc(C(C)=O)cc2)nc2ccccc21,-70*
Cc1cc(C)n(-c2nc3ccccc3s2)n1,-168*
CC(C)(C)OC(=O)N/N=C\c1ccc(OC(=O)c2cccs2)cc1,-91*
COc1cccc(NC(=O)Nc2ccc(Br)cn2)c1,-192*
COc1ccc(-c2nc(C3CCCCC3)no2)cc1OC,-162*
Cc1cc(C(=O)Nc2sc3c(c2C#N)CCCC3)no1,-81*
COc1ccccc1/C=C/C(=O)NCCC1=CCCCC1,-150*
COc1cccc(C(=O)NCCSc2ccc(F)cc2)c1,-157*
COCCNC(=O)c1ccc2c(Cl)c3c(nc2c1)CCC3,-145*
OCc1ccccc1OCCCOc1cccc2cccnc12,-83*
Cc1[nH]c2ccccc2c1C(=O)CSC(=S)N1CCCCC1,-159*
O=C(Nc1ccc2oc(-c3cccnc3)nc2c1)c1ccc([N+](=O)[O-])o1,-97*
Cc1ccc(C(=O)Nc2ccccc2C(=O)NC(C(=O)O)C(C)C)cc1 (stereo unspecified),-69*
CCN(CC)S(=O)(=O)c1cc([N+](=O)[O-])ccc1NNC(=O)Nc1ccc(Cl)c(Cl)c1,58
CCn1c(SCc2nc3ccccc3s2)nnc1-c1ccccc1,-117*
O=C1c2ccccc2NC(c2ccc(O)cc2)N1/N=C/c1ccc(O)cc1 (stereo unspecified),-122*
CCCn1c(NC(=O)c2ccc([N+](=O)[O-])o2)nc2ccccc21,-88*
CCCCCN=C(C)c1c(O)c2ccccc2oc1=O,-212*
S=C(c1ccc(-c2ccc(Cl)c(Cl)c2)o1)N1CCOCC1,-155*
CCOC(=O)Nc1nnc(-c2cccc(OC)c2)s1,-83*
O=Cc1c(-c2ccccc2)cc2oc3ccccc3cc1-2,-119*
O=C(/C=C/c1cccc(Cl)c1)Nc1ccncc1,-112*
N#C/C(=C\c1ccc([N+](=O)[O-])cc1)c1nc(C2CC2)cs1,-84*
SMILES,aSyn UTR act
Cc1cc(C)n(-c2nnc3c4ccccc4n(C)c3n2)n1,-69*
COc1cc(NS(=O)(=O)c2ccc(C)cc2)c2ncccc2c1,69
N/C(=N\OC(=O)c1ccc([N+](=O)[O-])cc1Cl)c1ccccn1,69
N/C(=N\OC(=O)c1ccc([N+](=O)[O-])cc1)c1ccc(Br)cc1,-81*
O=C(Nc1ccc(NC(=O)c2cccs2)cc1Cl)c1ccco1,-154*
N#CC(C#N)=Cc1c(N2CCN(c3ccccc3)CC2)nc2ccccn2c1=O,-72*
Nc1c(C(=O)Nc2ccc3c(c2)OCCO3)nnn1Cc1cccc(F)c1,-176*
Cc1cc(Nc2ccc(Cl)cc2)nc(N)n1,-111*
Cc1ccc(NC(=O)Nc2ncnc3nc[nH]c23)cc1,-106*
O=[N+]([O-])/C(C(Cl)=C(Cl)Cl)=C(/Sc1ccccc1)N1CCCCC1,-78*
COc1ccc(NC(=O)COc2ccc(/C=N/NC(=O)c3cccnc3)cc2OC)cc1,-105*
O=C(Nc1ccn(Cc2ccccc2)n1)c1ccc2c(c1)OCO2,-171*
COc1ccc(C(=O)Nc2scc(-c3ccc(Cl)cc3Cl)c2C(N)=O)cc1,-237*

# Source: PubChem BioAssay (Broad Institute)
